Experimental data published in PubChem BioAssay.
The source made the active and inactive calls.

test system: XIP peptide (Xip251-270) binding; assay: XIP fragment 251-270 binding compounds – biochemical, small-molecule microarray, fluorescence 635/667 nm, 0.1 µg/mL protein, primary screen (AID 1182); conditions: fluorescent protein binding, 635 nm, higher = more signal, called active from +8 up or from −8 down

Composite z-score, inactive:
C=CCNC(=O)[C@H]1[C@@H]2C(=O)O[C@@H](c3ccccc3)[C@@H](c3ccccc3)N2[C@@H](c2ccccc2OCCO)[C@]12C(=O)N(C(=O)OCCOC)c1ccc(C#CCNC(N)=O)cc12 0.854, O=C1c2ccccc2[C@](Cc2ccccc2I)(C(=O)NCC(F)(F)F)[C@H](c2ccc(CO)cc2)N1Cc1ccccc1C(F)(F)F 0.57, Cc1ccc(N2C(=O)c3ccccc3[C@@H](C(=O)NCC(F)(F)F)[C@@H]2c2ccc(CO)cc2)nc1 -0.118, [N-]=[N+]=NCc1ccccc1C[C@@]1(C(=O)N2CCOCC2)N=C(c2ccc(OCCCO)cc2)O[C@@H]1c1ccccc1N=[N+]=[N-] 1.4, C=C(CCCC)/C(=C/C[C@@H](OC(=O)c1ccncc1)c1cccc(OCCO)c1)c1cc(C(=O)OC)ccc1OC 1.33, C=C(CCCC)C(=O)CC[C@@H](OC(C)=O)c1ccccc1OCCO 0.144, CCOC(=O)C1=CC[C@@H](c2ccc(-c3ccc(OCc4ccccc4)cc3)c(OC)c2)N(S(=O)(=O)c2ccc(C)cc2)[C@H]1c1ccccc1 0.525, CC(C)[C@H]1NC(=O)[C@@]23C(=O)N[C@@H](Cc4ccccc4)C2[C@H](C)[C@@]2(C)O[C@H]2C3/C=C/C/C=C\CNC(=O)[C@H](C)NC1=O (stereo partly specified) -0.311, CC(=O)NCCCC[C@@H]1NC(=O)[C@H]2C[C@@H](C(=O)NCCCCCCN(C)C)[C@@H](c3cccc(OCCO)c3)N2C1=O 2.96, C/C(=N\O)C(=O)NCCCCCNC(=O)OCc1ccccc1 0.759, COCCOC(=O)N1C(=O)[C@@]2(c3cc(C#CC4=CCCCC4)ccc31)[C@H](C(=O)NC[C@H](O)c1ccccc1)[C@H]1C(=O)O[C@H](c3ccccc3)[C@H](c3ccccc3)N1[C@@H]2c1ccc(OCCO)cc1 -0.361, COCCOC(=O)N1C(=O)[C@@]2(c3cc(C#CC4(O)CCCCCC4)ccc31)[C@H](C(=O)N1CCCCCCC1)[C@H]1C(=O)O[C@H](c3ccccc3)[C@H](c3ccccc3)N1[C@@H]2c1ccc(O)cc1 0.888, C=C(COC)/C(=C/C[C@@H](OC(C)=O)c1cccc(OCCO)c1)c1cc(C(=O)OC)ccc1OC -0.496, C=CCC(OC(C)=O)[C@@H]1[C@@H](N(Cc2ccc(-c3cccc(C(F)(F)F)c3)o2)C(=O)Cc2ccc(F)cc2)c2cc(OCCCO)ccc2N1C(=O)c1ccc(-c2ccccc2)cc1 (stereo partly specified) -0.403, CC(C)[Si]1(C(C)C)O[C@@H](c2ccccc2)c2cc(C3CC3)nc(-c3ccc(Oc4ccccc4)cc3)c21 -0.732, Cc1ccc([C@@H]2CC=C(C(=O)O)[C@H](c3ccccc3)N2S(=O)(=O)c2ccc(C)cc2)cc1 1.71, CCOC(=O)C[C@H]1[C@H](OC(=O)c2ccccc2-c2ccccc2)[C@@H](NC(=O)C2CCCCC2)c2cc(OCCCO)ccc2N1C(=O)c1ccccc1 -0.339, Cc1ccc(S[C@]2(C(=O)NCCCN(C)C)CC(=O)N(Cc3ccccc3)[C@@H]2c2ccc(CO)cc2I)cc1 0.066, CCCC=C(CCC)[C@@H](NC(=O)c1ccc(C(F)(F)F)cc1)c1ccccc1 0.177, NC(=O)NCC#Cc1ccc2c(c1)[C@]1(C(=O)N2)[C@H](c2ccccc2OCCO)N2[C@H](c3ccccc3)[C@H](c3ccccc3)OC(=O)[C@H]2[C@@H]1C(=O)N1CCN(c2ncccn2)CC1 0.233, C=C(CCCC)/C(=C/C[C@H](OC(=O)c1ccncc1)c1cccc(OCCO)c1)c1cc(C(=O)OC)ccc1OC 2.08, CN1CCC(CCCO)=CC1C1CC1 (stereo unspecified) -0.289, COc1ccc([Si](C)(C)[C@H]2[C@H](CC(=O)N(CCO)Cc3ccccc3)O[C@@]3(C(=O)N(C)c4ccccc43)[C@@H]2C)cc1 0.0642, CN1C2C=C(c3ccc(CO)cc3)C(C3C(=O)N(C(N)=O)C(=O)C32)C1c1cccs1 (stereo unspecified) 0.549, O=C/C=C/c1ccccc1Cl 0.0944, COCCOC(=O)N1C(=O)[C@@]2(c3cc(C#CCCO)ccc31)[C@H](C(=O)N1CCCCCCC1)[C@H]1C(=O)O[C@H](c3ccccc3)[C@H](c3ccccc3)N1[C@@H]2c1ccc(O)cc1 1.48, C=C(/C(=C/C[C@@H](OC(=O)c1ccncc1)c1ccc(CO)o1)c1cnc2ccccc2c1)C(C)C 1.11, COc1ccc(C(O)C2C=CC3C(=O)N(C)C(=O)C3N2N2CCCCC2)cc1OCc1ccccc1 (stereo unspecified) -0.001, COC(=O)[C@@]1(Cc2ccc(OC)cc2)[C@H]2c3cc(C(=O)N(C)C)n(CCc4ccc(OC)c(Br)c4)c3C[C@H]2CN1C(=O)c1ccccc1 0.717, CCCCCCc1nc(C2CC2)c(C)c2c1[Si](C(C)C)(C(C)C)OC2 -0.0485, C[C@H]1C2[C@H](Cc3ccccc3)NC(=O)[C@]23C(=O)N[C@H](Cc2ccccc2)C(=O)N[C@@H](Cc2ccccc2)C(=O)NC/C=C\C/C=C/C3[C@@H]2O[C@]12C (stereo partly specified) -0.157, O=C1OCCC=C[C@H]2OC34C=CCN(Cc5ccccc5)C(=O)[C@H]3N(CCO)C(=O)[C@@H]4C12 (stereo partly specified) -0.525, C=CCN1C(=O)[C@@]2(Cc3ccccc3)N=C(c3ccc(OCCCO)cc3)O[C@H]2c2ccccc21 1.67, COCCOC(=O)N1C(=O)[C@@]2(c3cc(C#CCNC(N)=O)ccc31)[C@H](c1ccccc1OCCO)N1[C@H](c3ccccc3)[C@H](c3ccccc3)OC(=O)[C@H]1[C@@H]2C(=O)NC[C@H](O)c1ccccc1 0.88, CC(=O)NCCCC[C@@H]1NC(=O)[C@H]2C[C@@H](C(=O)NCCCCCCN(C)C)[C@@H](c3ccc(O)cc3)N2C1=O 1.76, CN1C(=O)C2C=CC(C(O)c3ccc(N(C)C)cc3)N(Nc3ccc([N+](=O)[O-])cc3[N+](=O)[O-])C2C1=O (stereo unspecified) 0.695
